Screens (PubChem BioAssay)
Rab9 prom act = activators of Rab9 promoter; Huh7 Rab9 promoter-luciferase reporter, luminescence, 24 h; Potency, µM (titrated, usually from 9.22 µM), inactives show at the highest dose activation, negative = inhibition, actives largely listed as activators; actives 2.8% (n = 320,000); further: % of control where 0% means no effect; nearly all actives have a fitted effect of over 60% in size
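Huh7 cells stably carrying Rab9 promoter–luciferase reporter, plated 1500 cells/well, compound added after 2 h and incubated 24 h at 37 °C; luciferase luminescence then read after 10 min with detection reagent.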
KinaseGlo FLuc = blocks Kinase-Glo luciferase, a counter-screen artifact. Q27757. Kinase-Glo luciferase, ATP luminescence, 8 min. Potency, µM (highest dose often 38.3 µM), for the others: at the highest dose activity change, negative = inhibition, actives largely listed as inhibitors. actives 0.28% (n = 200,000). AID 1379; further: on the % scale 0 is the no-effect control and ±100 the full control effect; nearly all actives have a fitted effect of over 60% in size
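Kinase-Glo luciferase light output from ATP and luciferin was measured with 10 uM ATP, within the enzyme's linear range. Buffer: 50 mM imidazole pH 7.2, 50 mM KCl, 7 mM MgCl2, 0.01% Tween 20, 0.05% BSA; luminescence read after 8 min at ambient temperature.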
ELG1 genotoxic = genotoxicity induction in ELG1-luciferase HEK293T cells | HEK293T ELG1-luciferase reporter, luminescence, 16 h | AID 504466 | Potency, µM (titrated, usually from 46 µM), for inactives: top-dose activity change, positive = activation, hits mostly activators | actives 1.3% (n = 330,000); further: % of control where 0% means no effect; nearly all actives have a fitted effect of over 60% in size
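Step 1: seed 2,000 HEK293T ELG1-luciferase cells per well. Step 2: add compound or DMSO, incubate 16 hr at 37 °C. Step 3: ONE-Glo, 30 min at room temperature, read luminescence.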
SMN2 splice enh = SMN2 splice variant enhancement; actives 2.8% (n = 210,000); Potency, µM (highest dose often 46.1 µM), without a hit: at the top dose activity change, positive = activation, most hits filed as activators; HEK293 SMN2-luciferase splicing reporter, luminescence, 30-36 h; further: % of control where 0% means no effect; nearly all actives have a fitted effect of over 55% in size
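HEK293 cells carry an SMN2 […]–luciferase reporter in which exon 7 inclusion puts luciferase in frame. Cells were plated 10-12 h before compound addition, then incubated 30-36 h at 37C. ONE-Glo luminescence was read; sodium butyrate at 4.5 mM final served as control.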
FLuc modulator = counter-screen for miR-21 project: firefly luciferase inhibitors or activators | purified FLuc, Km substrates, luminescence inhibition | Potency, µM (highest dose often 57.5 µM), inactives show at the top dose activity change, negative = inhibition, most hits filed as inhibitors | actives 6.9% (n = 360,000) | AID 588342;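 further: plate controls were vehicle for no effect and reference inhibitor for full effect; nearly all actives have a fitted effect of over 55% in size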
Target sequence (P08659 whole entry, looked up): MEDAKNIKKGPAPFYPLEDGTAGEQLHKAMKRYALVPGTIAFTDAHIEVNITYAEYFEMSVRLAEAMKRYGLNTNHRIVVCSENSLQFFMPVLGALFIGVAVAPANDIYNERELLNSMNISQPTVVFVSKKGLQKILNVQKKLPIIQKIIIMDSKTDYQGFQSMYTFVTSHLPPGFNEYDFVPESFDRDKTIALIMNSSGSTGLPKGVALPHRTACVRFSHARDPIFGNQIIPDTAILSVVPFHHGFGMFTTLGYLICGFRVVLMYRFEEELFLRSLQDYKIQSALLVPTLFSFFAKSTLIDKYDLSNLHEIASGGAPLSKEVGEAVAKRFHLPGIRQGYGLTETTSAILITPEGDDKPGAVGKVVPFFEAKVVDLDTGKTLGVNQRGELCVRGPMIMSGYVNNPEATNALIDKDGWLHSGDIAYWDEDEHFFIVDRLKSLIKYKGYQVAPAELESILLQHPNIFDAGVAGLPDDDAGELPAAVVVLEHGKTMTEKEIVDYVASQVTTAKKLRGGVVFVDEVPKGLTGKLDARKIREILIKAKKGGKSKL
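Purified P. pyralis luciferase (10nM final) with 10uM D-luciferin and 10uM ATP (Km levels) in 50mM Tris acetate pH 7.5, 10mM Mg acetate, 0.01% Tween-20, 0.05% BSA; qHTS 6-point titration, ~60 µM downward; luminescence read.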
NPC1 prom act = activators of NPC1 promoter; AID 485313; actives 2.4% (n = 320,000); Potency, µM (top dose mostly 9.22 µM), for inactives: top-dose activation, hits mostly activators; Huh7 NPC1 promoter luciferase reporter, 24 h; further: % of control where 0% means no effect; nearly all actives have a fitted effect of over 60% in size
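Huh7 reporter cells (NPC1 promoter driving luciferase) are dosed with compound for 24 h at 37 °C, 5% CO2; luciferase detection reagent is then added and luminescence measured after 10 min at ambient temperature.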
* marks the source's active call; other numbers are inactive results; ? = inconclusive; . = not tested or not shown; [ ] = remark or other dose. The list is not random: actives were taken first. Their share in the collection is about 7.3%. The call rests on the fitted dose curve; in most records, active means well fitted curve in the direction sought with a large enough effect; inconclusive means small, poorly fitted or top-dose-only effect, or another doubt; inactive means no such curve, though single readings can be large; an effect the other way counts as inactive or inconclusive. Potency means the concentration at half of the fitted maximal effect.

SMILES | Rab9 prom act | KinaseGlo FLuc | ELG1 genotoxic | SMN2 splice enh | FLuc modulator | NPC1 prom act
Cc1cccc(OCCCC(=O)NC(C)C)c1 | 0.6% | 0.4% | -3.0% | ? | 3.8% | -5.8%
COc1ccc(NC(=O)Nc2cccc3c2O[C@H](CN(C)S(=O)(=O)c2ccc(OC)cc2)[C@@H](C)CN([C@H](C)CO)C3=O)cc1 | . | . | -6.4% | . | . | .
CCOc1cc(C2C(C#N)=C(N)Oc3n[nH]c(C)c32)ccc1OCCN1CCOCC1 (stereo unspecified) | 22.0% | 6.1% | 5.6% | 41.7% | 4.5%[2.3 µM] | 3.98µM*
CCCCc1ccc(NC(=O)COCC)cc1 | 25.1% | -1.1% | 20.6µM* | 21.5% | 19µM* | 12.7%
CCC(=O)Nc1cc(C(=O)OCC(=O)c2ccc(Cl)cc2Cl)ccc1C | -0.7% | -3.1% | -2.3% | 17.4% | 2.13µM* | -4.2%
CCCc1cc(=O)[nH]c(SCC(=O)Nc2ccc(C)c(S(=O)(=O)N3CCCCC3)c2)n1 | -0.5% | . | -1.6% | . | 3.2% | 0.2%
CS(=O)(=O)Nc1ccc(-c2cn3cccnc3n2)cc1 | 5.8%[1.84 µM] | . | 8.9% | . | ? | -0.4%
CC(=O)Nc1cccc(NC(=O)c2ccc3[nH]c(C)c(C)c3c2)c1 | 27.0% | . | 8.3% | . | 10.7µM* | 0.8%
COC(=O)c1cccn(CC(=O)c2ccc(Cl)cc2Cl)c1=O | -5.7% | 0.2% | 5.3% | 7.2% | 15.1µM* | 0.1%
O=C(CN1C(=O)C2C3C=CC(C3)C2C1=O)Nc1nc(SCc2ccc(Cl)cc2)n[nH]1 (stereo unspecified) | 2.7% | 2.0% | -1.9% | -25.0% | ? | -2.0%
COc1ccc(OC)c(NC(=O)CSc2nnnn2-c2ccc3c(c2)OCO3)c1 | -4.8% | 0.7% | 10.8% | 35.5µM* | -1.9% | -4.9%
CCCCc1ccc(NC(=O)CSCc2cc(=O)[nH][nH]2)cc1 | -2.4% | -3.8% | 3.8% | 15.8% | 12µM* | -3.0%
Cc1cc(=O)[nH]c(N/N=C/c2cn(CCC#N)nc2-c2ccccc2)n1 | -1.0% | -2.8% | 3.7% | 18.4% | 19µM* | -1.0%
COc1cc(OC)cc(C(=O)N2CCCc3ccccc32)c1 | -0.8% | 0.3% | 7.3% | . | ? | 3.0%
CCc1ccc(-c2cc(C(=O)N/N=C/c3ccccn3)[nH]n2)cc1 | 12.2% | 0.5% | -5.3% | -33.1% | 7.57µM* | 7.6%
Fc1cccc(Nc2c3c(nc4ccccc24)CCC3)c1 | 4.0%[1.84 µM] | . | -3.5% | . | -1.8% | -11.0%
COC(=O)Cc1nnc(NC(=O)c2ccccc2)s1 | 3.7% | . | 7.7% | . | -15.7% | 5.5%
O=C(COc1ccc(Cl)cc1)Nc1nnc2n1CCS2 | . | . | . | . | 6.3% | .
Cc1ccc([N+](=O)[O-])cc1S(=O)(=O)Nc1cccc(-c2ccc(N3CCCC3)nn2)c1 | 15.4% | . | 1.4% | . | 19µM* | 18.1%
CCOc1ccc(CN2C(=O)c3ccccc3Sc3ccc(C(=O)NC)cc32)cc1 | . | . | . | -11.3% | -19.1% | .
Cc1ccc(NS(=O)(=O)c2ccc3[nH]c(=O)c(=O)[nH]c3c2)cc1Cl | 2.7% | 3.9% | 0.0% | 11.1% | -14.1% | 6.1%
COc1cc(/C=C/c2cc(C(=O)O)c3ccccc3n2)cc(OC)c1O | -8.6% | -2.6% | -0.1% | 7.0% | 9.53µM* | -0.2%
Cc1cc(-c2nc3ncccc3o2)ccc1N | ? | -24.6% | ? | 11.2µM* | 16.9µM* | ?
c1ccc2c(c1)oc1c(Nc3ccc4c(c3)OCCO4)ncnc12 | 1.58µM* | -21.4% | 13.3% | 2.82µM* | 2.39µM* | ?
O=C(O)c1cc(NN=C2CCN(Cc3ccccc3)CC2)ccc1Cl | 2.82µM* | . | ? | . | ? | 3.98µM*
SMILES | Rab9 prom act | KinaseGlo FLuc | ELG1 genotoxic | SMN2 splice enh | FLuc modulator | NPC1 prom act
CC(=O)c1cc(C#N)c(Oc2cccc(C(F)(F)F)c2)nc1C | 1.7% | 0.3% | 1.4% | 5.8% | -1.1% | 14.0%
COc1ccc(NC(=O)/C(C#N)=C/c2cc(C)n(-c3ccc(N4CCOCC4)c([N+](=O)[O-])c3)c2C)cc1 | -25.2% | 2.8% | -7.5% | -66.2% | 1.4% | -18.1%
Cc1cc2ncc(-c3cccs3)nc2cc1C | 3.98µM* | . | ? | . | 0.338µM* | 0.891µM*
COc1ccc(-c2nc(C)sc2C)cc1 | -0.5% | -9.3% | 3.8% | -6.6% | ? | -0.7%
O=C(/C=C/c1ccc2c(c1)OCO2)Nc1nc(-c2ccccc2)cs1 | -2.4% | 0.5% | -5.5% | -61.7% | 3.01µM* | -3.6%
O=C(Nc1ccc(S(=O)(=O)NC2CCCCC2)cc1)c1ccco1 | 1.6% | 2.2% | 0.1% | -24.3% | 0.9% | -5.5%
Cc1ccc(-c2nc3ncccc3o2)cc1NC(=O)C(C)(C)C | 0.5% | . | 0.2% | . | 2.2% | 0.7%
COc1ccc(CNC(=O)Nc2ccc(OC)cc2)cc1 | -3.7% | 2.6% | 14.6% | 29.5% | -1.7% | -0.6%
C=CCn1c(COc2ccccc2)nnc1SCC(=O)N/N=C/c1ccc(C)cc1 | -0.4% | -4.4% | 2.7% | 17.6% | 12µM* | -7.3%
N#C/C(=N\Nc1ccc(Cl)cc1)C(=O)c1ccccc1 | -10.0% | -5.3% | -10.4% | -67.2% | ? | 5.7%
O=C(NN=C1CCN(Cc2ccccc2)CC1)c1ccccc1O | 2.6% | . | 4.3% | . | 23.9µM* | -1.8%
Cc1ccc(Cl)cc1Nc1nn2c(=O)c3ccc(C(=O)NC(C)c4ccccc4)cc3nc2s1 (stereo unspecified) | . | . | . | . | -3.8% | .
O=C(COC(=O)CNC(=O)C1CCCCC1)Nc1ccc2c(c1)OCCO2 | 1.8% | -0.7% | 5.6% | -2.7% | 19µM* | -0.4%
CCN(Cc1ccccc1)C(=O)CCc1nnc(CCCc2ccccc2)o1 | ? | . | ? | . | ? | 28.2%
CCc1nnc(NC(=O)C2CCCN(c3nc4ccccc4s3)C2)s1 (stereo unspecified) | 4.5% | -5.4% | 1.1% | 9.1% | 0.5% | -1.5%
Cc1ccc(Cn2c(CO)cnc2SCc2cccc(F)c2)cc1 | . | . | . | . | -18.2% | .
Cc1cc(C)c(S(=O)(=O)NCCc2ccncc2)c(C)c1 | -3.0%[1.84 µM] | . | -3.0% | . | 6.3% | -1.3%
COc1ccc(C2NN=C(c3ccc(C)cc3)S2)cc1OC (stereo unspecified) | 1.41µM* | -26.0% | ? | 11.2µM* | 2.39µM* | 2.24µM*
